From PubChem BioAssay (Tox21)
Inconclusive results are not listed. Where a call stands in place of a potency, no number is given. The source made the active and inactive calls. Unless noted, calls come from the whole dose curve; as a rule, active = well fitted curve in the direction sought with a large enough effect in the repeat runs; inconclusive = weak or mixed curves; inactive = no such curve, though single readings can be large; an effect the other way counts as inactive or inconclusive.

What was measured:
[1] = test system: thyroid hormone receptor (rat, GH3 cells); experiment: qHTS assay to identify small molecule agonists of the thyroid receptor (TR) signaling pathway (AID 743066; calls by dose curve)
[2] = biological target: Estrogen receptor (Homo sapiens) (UniProt P03372); experiment: qHTS assay to identify small molecule antagonists of the estrogen receptor alpha (ER-alpha) signaling pathway (AID 743069; active = well fitted curve in the direction sought with a large enough effect in the signal ratio in the repeat runs, not every such curve was filed as active; the % refers to the signal ratio)
Procedure, shortened: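 Beta-lactamase FRET fluorescence is read after 2 hr at room temperature with LiveBLAzer B/G substrate. Before that, ER-alpha-bla HEK293 cells sit 4 hr after plating, then receive compound plus 17beta-estradiol and incubate 18 hr at 37C.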

[3] = biological target: Estrogen receptor (Homo sapiens) (UniProt P03372); experiment: qHTS assay to identify small molecule agonists of the estrogen receptor alpha (ER-alpha) signaling pathway (AID 743075; calls by dose curve;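 note: HEK293 GripTite cells with ER-alpha and UAS-driven beta-lactamase reporter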)
[4] = biological target: Estrogen receptor (Homo sapiens) (UniProt P03372); experiment: qHTS assay to identify small molecule agonists of the estrogen receptor alpha (ER-alpha) signaling pathway using the BG1 cell line (AID 743079); note: nearly all actives have a fitted effect of over 20% in size
[5] = qHTS assay to identify small molecule antagonists of the estrogen receptor alpha (ER-alpha) signaling pathway using the BG1 cell line - cell viability counter screen (AID 743081);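 note: compound given together with 17beta-estradiol as the ER stimulus; series mostly up to about 70 µM; nearly all actives have a fitted effect of over 45% in size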
[6] = biological target: Aromatase (Homo sapiens) (UniProt P11511); experiment: qHTS assay to identify aromatase inhibitors (AID 743083); note: series mostly up to about 70 µM; nearly all actives have a fitted effect of over 55% in size
[7] = qHTS assay to identify aromatase inhibitors - cell viability counter screen (AID 743084);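 note: cells stimulated with testosterone during compound exposure; nearly all actives have a fitted effect of over 55% in size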
[8] = qHTS assay to identify small molecule that activate the aryl hydrocarbon receptor (AhR) signaling pathway - cell viability counter screen (AID 743086);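 note: HepG2 liver cells carrying the AhR DRE luciferase reporter; series mostly up to about 70 µM; nearly all actives have a fitted effect of over 45% in size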
Procedure, shortened: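 HepG2-AhR-luc (HG2L7.5c1) cells, 4000/well, treated 24 h at 37 C with compound; viability measured as CellTiter-Fluor fluorescence after 30 min in the same wells as the luciferase read.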

[9] = biological target: Peroxisome proliferator-activated receptor gamma (Homo sapiens) (UniProt P37231); experiment: qHTS assay to identify small molecule agonists of the peroxisome proliferator-activated receptor gamma (PPARg) signaling pathway (AID 743094; active = well fitted activation curve with a large enough effect in the signal ratio in the repeat runs, not every such curve was filed as active; the % refers to the signal ratio)
Procedure, shortened: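 Fluorescence-based beta-lactamase readout in HEK293H PPARg UAS-bla cells after 17 h compound exposure (37C) and 1 h B/G FRET substrate incubation at room temperature.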

[10] = biological target: Peroxisome proliferator-activated receptor gamma (Homo sapiens) (UniProt P37231); experiment: qHTS assay to identify small molecule antagonists of the peroxisome proliferator-activated receptor gamma (PPARg) signaling pathway (AID 743191; calls by dose curve; note: series mostly up to about 63 µM; nearly all actives have a fitted effect of over 30% in size)
Procedure, shortened: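 GeneBLAzer PPARg UAS-bla HEK293H cells, 5 h post-plating, exposed to compounds 17 h at 37C. LiveBLAzer B/G FRET substrate added for 1 h at room temperature; beta-lactamase reporter read by fluorescence intensity.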

[11] = qHTS assay to identify small molecule antagonists of the peroxisome proliferator-activated receptor gamma (PPARg) signaling pathway - cell viability counter screen (AID 743194); note: nearly all actives have a fitted effect of over 55% in size
Procedure, shortened: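 Cytotoxicity counter screen in PPARg-bla HEK293H cells, same wells as reporter assay. Compounds plus 50 nM rosiglitazone (final) for 17 h at 37 C, then viability read by CellTiter-Glo luminescence.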

[12] = qHTS assay for small molecule agonists of the antioxidant response element (ARE) signaling pathway (AID 743202; active = well fitted activation curve with a large enough effect in the signal ratio in the repeat runs, not every such curve was filed as active; the % refers to the signal ratio)
Procedure, shortened: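 HepG2 ARE-bla reporter line, 2,000 cells/well; 5 h preincubation 37 C/5% CO2; compound (DMSO) 16 h 37 C; B/G FRET substrate 2 h RT; fluorescence intensity.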

[13] = qHTS assay for small molecule agonists of the antioxidant response element (ARE) signaling pathway - cell viability counter screen (AID 743203; calls by dose curve; note: nearly all actives have a fitted effect of over 55% in size)
Procedure, shortened: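 Parallel cytotoxicity read-out for the ARE-bla screen: HepG2 reporter cells, 16 hrs with compounds, then CellTiter-Glo luminescence.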

[14] = qHTS assay for small molecule activators of the heat shock response signaling pathway - cell viability counter screen (AID 743209); note: nearly all actives have a fitted effect of over 50% in size
Procedure, shortened: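 To flag cytotoxic compounds, HSE-bla HeLa cells plated at 1500 cells/well were dosed for 5 h at 37 C, followed by the reporter FRET read and then CellTiter-Glo, with luminescence recorded 30 min after reagent addition.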

[15] = qHTS assay to identify small molecule agonists of the peroxisome proliferator-activated receptor delta (PPARd) signaling pathway - cell viability counter screen (AID 743211); note: nearly all actives have a fitted effect of over 55% in size
Procedure, shortened: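 PPARd-bla HEK293H cells (UAS-beta-lactamase reporter) were treated with compounds for 17 h at 37 C. Viability was then read in the same wells by CellTiter-Glo luminescence after 30 min at room temperature.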

[16] = qHTS assay to identify small molecule antagonists of the estrogen receptor alpha (ER-alpha) signaling pathway - cell viability counter screen (AID 743074; calls by dose curve;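 note: HEK293 cells carrying ER-alpha-UAS-bla reporter stimulated with 17beta-estradiol; nearly all actives have a fitted effect of over 45% in size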)
[17] = qHTS assay to identify small molecule antagonists of the estrogen receptor alpha (ER-alpha) signaling pathway using the BG1 cell line (AID 743080; calls by dose curve;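 note: BG1 cells stimulated with 17beta-estradiol alongside compound; series mostly up to about 70 µM; nearly all actives have a fitted effect of over 25% in size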)
Procedure, shortened: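 Luciferase inhibition measured with ONE-Glo after 30 min at RT in BG1Luc4E2 cells given test compounds and 17beta-estradiol for 21.5 h at 37 C; CellTiter-Fluor viability read in the same wells beforehand.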

[18] = biological target: Aryl hydrocarbon receptor (Homo sapiens) (UniProt P35869); experiment: qHTS assay to identify small molecule that activate the aryl hydrocarbon receptor (AhR) signaling pathway (AID 743085); note: nearly all actives have a fitted effect of over 15% in size; note: potency is the fitted concentration of half-maximal effect;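 for activation: HG2L7.5c1 human HepG2 liver cells with stably integrated DRE-driven firefly reporter; series mostly up to about 70 µM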
Procedure, shortened: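 HepG2 cells (HG2L7.5c1) stably carrying a firefly luciferase reporter driven by 20 dioxin responsive elements were exposed to compound for 24 h at 37C after a 5 h settling period; luminescence rise (ONE-Glo) indicated activation.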

[19] = qHTS assay to identify small molecule antagonists of the thyroid receptor (TR) signaling pathway (AID 743065); note: nearly all actives have a fitted effect of over 55% in size; note: potency is the fitted concentration of half-maximal effect
Procedure, shortened: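 GH3.TRE-Luc rat pituitary cells (two TREs driving luciferase) were dosed with compound, then stimulated with 1 nM T3 (final) for 23.5 h at 37 C. ONE-Glo luminescence was the read-out, with CellTiter-Fluor fluorescence as the cytotoxicity counter-screen.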

[20] = qHTS assay for small molecule activators of the heat shock response signaling pathway (AID 743210; active = well fitted activation curve with a large enough effect in the signal ratio in the repeat runs, with a control signal flat, not every such curve was filed as active; the % refers to the signal ratio;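 note: HeLa cells with beta-lactamase reporter driven by heat shock elements; series mostly up to about 63 µM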)
Procedure, shortened: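 Beta-lactamase reporter read-out: FRET substrate fluorescence after 2.5 h at RT, following 5 h compound treatment at 37 C of HeLa cells carrying HSE-driven bla reporter; quantitative HTS format.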

Chain of Aryl hydrocarbon receptor (Homo sapiens) (P35869 whole entry, looked up): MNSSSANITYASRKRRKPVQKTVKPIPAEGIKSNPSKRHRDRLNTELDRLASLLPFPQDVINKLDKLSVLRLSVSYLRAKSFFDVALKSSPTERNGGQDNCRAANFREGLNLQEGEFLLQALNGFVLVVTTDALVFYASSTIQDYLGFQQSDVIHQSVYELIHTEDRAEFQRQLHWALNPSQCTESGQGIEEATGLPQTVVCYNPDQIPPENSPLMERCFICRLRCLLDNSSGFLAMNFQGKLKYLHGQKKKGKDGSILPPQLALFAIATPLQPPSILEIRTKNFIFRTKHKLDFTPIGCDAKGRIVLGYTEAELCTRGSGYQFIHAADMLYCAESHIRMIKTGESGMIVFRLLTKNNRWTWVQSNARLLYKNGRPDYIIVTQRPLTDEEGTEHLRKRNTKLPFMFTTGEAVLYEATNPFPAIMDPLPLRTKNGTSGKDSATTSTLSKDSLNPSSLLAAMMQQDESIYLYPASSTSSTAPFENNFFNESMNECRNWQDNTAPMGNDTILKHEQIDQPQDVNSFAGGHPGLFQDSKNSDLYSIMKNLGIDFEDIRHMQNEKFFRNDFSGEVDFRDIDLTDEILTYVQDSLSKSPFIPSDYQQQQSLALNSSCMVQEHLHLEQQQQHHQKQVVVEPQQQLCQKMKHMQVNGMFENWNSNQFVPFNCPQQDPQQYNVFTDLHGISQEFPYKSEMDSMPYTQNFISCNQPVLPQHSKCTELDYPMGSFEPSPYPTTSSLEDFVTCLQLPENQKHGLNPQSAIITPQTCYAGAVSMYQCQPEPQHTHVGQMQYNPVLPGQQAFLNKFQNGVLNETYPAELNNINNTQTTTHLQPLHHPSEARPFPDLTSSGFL
Chain of Aromatase (Homo sapiens) (P11511 whole entry, looked up): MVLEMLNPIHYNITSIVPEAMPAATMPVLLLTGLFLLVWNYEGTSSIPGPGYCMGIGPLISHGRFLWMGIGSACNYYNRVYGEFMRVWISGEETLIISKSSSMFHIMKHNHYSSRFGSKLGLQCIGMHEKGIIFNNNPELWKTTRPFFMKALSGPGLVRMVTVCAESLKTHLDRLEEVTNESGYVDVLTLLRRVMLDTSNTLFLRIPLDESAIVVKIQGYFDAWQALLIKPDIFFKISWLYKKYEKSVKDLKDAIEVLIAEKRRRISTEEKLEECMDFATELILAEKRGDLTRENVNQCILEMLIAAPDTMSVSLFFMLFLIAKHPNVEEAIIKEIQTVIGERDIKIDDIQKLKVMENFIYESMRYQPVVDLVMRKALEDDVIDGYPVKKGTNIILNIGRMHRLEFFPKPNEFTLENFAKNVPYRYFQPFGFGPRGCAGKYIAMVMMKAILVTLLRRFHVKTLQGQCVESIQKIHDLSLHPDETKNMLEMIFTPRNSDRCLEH
Chain of Estrogen receptor (Homo sapiens) (P03372 whole entry, looked up): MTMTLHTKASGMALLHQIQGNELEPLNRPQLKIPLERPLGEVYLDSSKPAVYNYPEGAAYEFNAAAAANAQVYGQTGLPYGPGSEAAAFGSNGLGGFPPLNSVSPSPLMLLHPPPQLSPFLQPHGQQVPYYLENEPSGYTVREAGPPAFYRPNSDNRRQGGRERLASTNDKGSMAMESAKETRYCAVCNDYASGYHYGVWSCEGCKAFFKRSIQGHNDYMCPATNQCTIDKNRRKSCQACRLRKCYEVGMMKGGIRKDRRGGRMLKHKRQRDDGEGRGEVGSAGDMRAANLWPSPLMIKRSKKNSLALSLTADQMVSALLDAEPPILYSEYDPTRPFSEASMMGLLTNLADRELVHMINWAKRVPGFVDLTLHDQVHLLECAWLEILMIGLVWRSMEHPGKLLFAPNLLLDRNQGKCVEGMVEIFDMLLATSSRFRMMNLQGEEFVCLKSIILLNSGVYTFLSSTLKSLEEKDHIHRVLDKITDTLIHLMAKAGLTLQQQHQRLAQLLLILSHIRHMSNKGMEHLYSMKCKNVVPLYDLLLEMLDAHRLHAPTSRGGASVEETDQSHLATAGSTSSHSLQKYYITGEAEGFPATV
Chain of Peroxisome proliferator-activated receptor gamma (Homo sapiens) (P37231 whole entry, looked up): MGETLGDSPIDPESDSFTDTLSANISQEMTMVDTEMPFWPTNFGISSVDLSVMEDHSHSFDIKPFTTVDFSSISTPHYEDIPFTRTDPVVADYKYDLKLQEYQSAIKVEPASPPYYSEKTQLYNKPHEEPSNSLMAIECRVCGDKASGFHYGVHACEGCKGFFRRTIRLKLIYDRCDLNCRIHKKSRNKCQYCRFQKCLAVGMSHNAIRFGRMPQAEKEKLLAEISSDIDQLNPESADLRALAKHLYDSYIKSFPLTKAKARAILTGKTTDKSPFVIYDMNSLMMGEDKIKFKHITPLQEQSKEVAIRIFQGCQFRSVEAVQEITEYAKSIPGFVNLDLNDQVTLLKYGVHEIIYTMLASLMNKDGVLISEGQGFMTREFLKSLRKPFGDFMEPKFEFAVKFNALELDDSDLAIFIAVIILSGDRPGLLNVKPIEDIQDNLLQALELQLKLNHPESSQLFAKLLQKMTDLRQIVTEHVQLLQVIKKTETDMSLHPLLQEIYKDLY

Row | SMILES | outcome [1] | Potency [2] | Potency [3] | Potency [4] | outcome [5] | outcome [6] | Potency [7] | Potency [8] | Potency [9] | Potency [10] | outcome [11] | Potency [12] | outcome [13] | outcome [14] | outcome [15] | Potency [16] | Potency [17] | Potency [18] | Potency [19] | outcome [20]
1 | CCCCS(=O)(=O)N[C@@H](Cc1ccc(OCCCCC2CCNCC2)cc1)C(=O)O | inactive | inactive | inactive | inactive | inactive | inactive | inactive | inactive | inactive | inactive | inactive | inactive | inactive | inactive | inactive | – | – | – | – | –
2 | FB(F)F | inactive | – | inactive | inactive | inactive | inactive | inactive | inactive | inactive | – | inactive | inactive | inactive | inactive | inactive | inactive | inactive | inactive | – | –
3 | CC1=C(C/C=C(\C)CCC[C@H](C)CCC[C@H](C)CCCC(C)C)C(=O)c2ccccc2C1=O | inactive | – | – | – | inactive | inactive | inactive | inactive | inactive | – | inactive | inactive | – | inactive | inactive | – | – | – | inactive | inactive
4 | O=S(=O)(O)c1cccc2c(S(=O)(=O)O)cccc12 | inactive | – | – | – | – | inactive | inactive | inactive | inactive | inactive | inactive | inactive | – | inactive | inactive | inactive | – | – | – | –
5 | CCCn1cc[n+](C)c1C | inactive | – | – | – | inactive | inactive | inactive | inactive | – | – | inactive | – | – | inactive | inactive | inactive | – | – | inactive | inactive
6 | CC(CC=O)CC(C)(C)C (stereo unspecified) | inactive | – | inactive | inactive | inactive | inactive | inactive | inactive | inactive | inactive | inactive | – | inactive | inactive | inactive | – | inactive | inactive | inactive | inactive
7 | Cc1ccc(C(=O)c2ccc(CC(=O)O)n2C)cc1 | inactive | – | inactive | inactive | inactive | inactive | inactive | – | inactive | – | inactive | inactive | inactive | inactive | inactive | inactive | inactive | inactive | – | –
8 | CC(C)(C)C(=O)Oc1ccc(S(=O)(=O)Nc2ccccc2C(=O)NCC(=O)O)cc1 | inactive | inactive | inactive | inactive | – | inactive | inactive | inactive | inactive | inactive | inactive | – | inactive | – | inactive | inactive | – | 11.9 µM (active) | – | –
9 | NC(=O)N1c2ccccc2CC(=O)c2ccccc21 | inactive | – | – | – | inactive | – | – | inactive | – | – | inactive | inactive | inactive | inactive | inactive | inactive | – | – | 11.9 µM (active) | inactive
10 | C=C(C)C(=O)OCC1CCCO1 (stereo unspecified) | inactive | – | – | – | inactive | – | – | inactive | – | – | inactive | inactive | – | inactive | inactive | inactive | – | – | inactive | inactive
11 | CC12CCC(C(=O)C1=O)C2(C)C (stereo unspecified) | inactive | – | – | – | inactive | inactive | inactive | inactive | inactive | – | inactive | inactive | inactive | inactive | inactive | – | – | inactive | inactive | inactive
12 | NC(=O)N[C@@H](CCC(=O)O)C(=O)O | inactive | – | – | – | inactive | – | – | inactive | – | – | inactive | – | – | inactive | inactive | inactive | – | – | inactive | inactive
13 | O=S(=O)(O)c1cccc2ccccc12 | inactive | – | – | – | inactive | inactive | – | inactive | inactive | inactive | inactive | – | – | inactive | inactive | inactive | – | – | inactive | inactive
14 | Cc1ncc(COP(=O)(O)O)c(C=O)c1O | inactive | inactive | inactive | inactive | inactive | inactive | – | inactive | inactive | inactive | inactive | – | inactive | inactive | inactive | – | inactive | – | – | –
15 | C[C@@H]1C[C@H]2[C@@H]3C[C@H](F)C4=CC(=O)C(Cl)=C[C@]4(C)[C@@]3(F)[C@@H](O)C[C@]2(C)[C@@]1(O)C(=O)CO | inactive | – | inactive | inactive | inactive | inactive | inactive | inactive | inactive | – | inactive | inactive | inactive | inactive | inactive | inactive | – | inactive | – | –
16 | N[C@@H](CCC(=O)O)C(=O)O | inactive | – | inactive | inactive | inactive | inactive | inactive | inactive | inactive | inactive | inactive | inactive | – | inactive | inactive | inactive | inactive | inactive | – | –
17 | NCCCC(N)(C(=O)O)C(F)F (stereo unspecified) | inactive | – | – | – | inactive | – | – | inactive | – | – | inactive | inactive | inactive | – | inactive | inactive | – | – | – | –
18 | C=C(C)C(=O)OCCOCCOCCOCCOC(=O)C(=C)C | inactive | – | – | – | inactive | inactive | inactive | inactive | – | – | – | – | inactive | inactive | inactive | inactive | – | – | inactive | inactive
19 | NC(CCC(=O)O)C(=O)O (stereo unspecified) | inactive | inactive | inactive | inactive | inactive | inactive | inactive | inactive | inactive | inactive | inactive | inactive | inactive | inactive | inactive | inactive | inactive | inactive | – | –
20 | Cc1c(N)c(=O)n(-c2ccccc2)n1C | inactive | – | – | – | – | inactive | inactive | inactive | – | – | inactive | – | inactive | inactive | inactive | inactive | – | inactive | inactive | inactive
